Measurements reported in ChEMBL document CHEMBL1961873, “Compounds: GSK PKIS; Assays: Nanosyn kinase panel” (2012).

How the values were obtained:
[1] = target: T1, Inhibitor of nuclear factor kappa-B kinase subunit epsilon (Homo sapiens) (UniProt Q14164); details: at 1 µM;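 also: reported values are averaged percent inhibition figures against human IKKε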
T1 sequence (whole entry): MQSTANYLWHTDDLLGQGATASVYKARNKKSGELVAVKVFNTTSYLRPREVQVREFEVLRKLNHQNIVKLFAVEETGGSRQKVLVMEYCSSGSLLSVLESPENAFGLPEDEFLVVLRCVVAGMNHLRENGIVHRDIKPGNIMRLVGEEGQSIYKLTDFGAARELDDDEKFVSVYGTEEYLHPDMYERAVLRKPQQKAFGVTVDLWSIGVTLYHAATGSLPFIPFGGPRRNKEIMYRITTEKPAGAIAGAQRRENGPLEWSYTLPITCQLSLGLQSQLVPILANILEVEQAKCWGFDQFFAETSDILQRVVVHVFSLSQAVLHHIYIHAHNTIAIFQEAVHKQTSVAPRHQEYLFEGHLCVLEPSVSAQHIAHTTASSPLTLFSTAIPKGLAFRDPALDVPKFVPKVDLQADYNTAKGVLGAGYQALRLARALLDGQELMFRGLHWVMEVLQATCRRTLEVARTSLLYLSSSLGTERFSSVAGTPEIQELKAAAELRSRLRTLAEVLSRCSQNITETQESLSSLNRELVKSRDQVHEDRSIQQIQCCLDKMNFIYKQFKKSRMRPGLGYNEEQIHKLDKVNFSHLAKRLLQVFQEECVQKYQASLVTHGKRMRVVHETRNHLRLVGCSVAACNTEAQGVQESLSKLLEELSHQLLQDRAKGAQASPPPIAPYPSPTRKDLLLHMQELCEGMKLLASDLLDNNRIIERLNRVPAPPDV

[2] = target: T2, Serine/threonine-protein kinase Nek1 (Homo sapiens) (UniProt Q96PY6); details: at 0.1 µM
T2 sequence (whole entry): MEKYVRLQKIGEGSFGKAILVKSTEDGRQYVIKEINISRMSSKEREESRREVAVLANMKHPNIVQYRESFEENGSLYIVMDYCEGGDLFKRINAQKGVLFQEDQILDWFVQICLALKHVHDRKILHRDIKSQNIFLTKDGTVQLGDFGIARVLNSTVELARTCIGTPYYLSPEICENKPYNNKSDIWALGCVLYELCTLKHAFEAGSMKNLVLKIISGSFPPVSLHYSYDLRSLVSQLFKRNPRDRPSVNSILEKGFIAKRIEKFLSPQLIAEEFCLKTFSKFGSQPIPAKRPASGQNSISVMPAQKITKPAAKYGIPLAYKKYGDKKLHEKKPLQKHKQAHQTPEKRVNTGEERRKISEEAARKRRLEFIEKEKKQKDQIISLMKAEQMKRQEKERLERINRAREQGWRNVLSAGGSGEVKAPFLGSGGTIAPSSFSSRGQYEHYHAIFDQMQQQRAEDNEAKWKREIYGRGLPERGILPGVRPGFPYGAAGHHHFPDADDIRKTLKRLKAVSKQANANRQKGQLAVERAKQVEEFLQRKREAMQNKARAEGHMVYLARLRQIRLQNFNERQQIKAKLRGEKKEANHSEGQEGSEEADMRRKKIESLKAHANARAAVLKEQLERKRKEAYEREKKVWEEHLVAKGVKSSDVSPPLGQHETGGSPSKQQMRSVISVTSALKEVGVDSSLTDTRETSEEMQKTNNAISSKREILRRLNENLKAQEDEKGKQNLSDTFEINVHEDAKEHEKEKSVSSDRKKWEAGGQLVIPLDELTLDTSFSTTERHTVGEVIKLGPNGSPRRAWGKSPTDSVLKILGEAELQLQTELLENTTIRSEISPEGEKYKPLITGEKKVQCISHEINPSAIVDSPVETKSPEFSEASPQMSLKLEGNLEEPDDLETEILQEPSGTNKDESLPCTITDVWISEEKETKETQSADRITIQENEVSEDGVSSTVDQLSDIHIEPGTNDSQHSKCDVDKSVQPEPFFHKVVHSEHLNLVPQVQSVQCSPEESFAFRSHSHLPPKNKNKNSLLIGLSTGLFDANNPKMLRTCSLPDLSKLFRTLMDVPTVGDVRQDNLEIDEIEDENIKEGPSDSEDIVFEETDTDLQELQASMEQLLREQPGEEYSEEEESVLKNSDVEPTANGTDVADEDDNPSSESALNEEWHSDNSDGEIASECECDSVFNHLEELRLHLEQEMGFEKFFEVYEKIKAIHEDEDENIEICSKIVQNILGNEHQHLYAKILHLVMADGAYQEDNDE

[3] = target: T2, Serine/threonine-protein kinase Nek1 (Homo sapiens); details: at 1 µM
[4] = target: T3, Serine/threonine-protein kinase Nek2 (Homo sapiens) (UniProt P51955); details: at 0.1 µM
T3 sequence (whole entry): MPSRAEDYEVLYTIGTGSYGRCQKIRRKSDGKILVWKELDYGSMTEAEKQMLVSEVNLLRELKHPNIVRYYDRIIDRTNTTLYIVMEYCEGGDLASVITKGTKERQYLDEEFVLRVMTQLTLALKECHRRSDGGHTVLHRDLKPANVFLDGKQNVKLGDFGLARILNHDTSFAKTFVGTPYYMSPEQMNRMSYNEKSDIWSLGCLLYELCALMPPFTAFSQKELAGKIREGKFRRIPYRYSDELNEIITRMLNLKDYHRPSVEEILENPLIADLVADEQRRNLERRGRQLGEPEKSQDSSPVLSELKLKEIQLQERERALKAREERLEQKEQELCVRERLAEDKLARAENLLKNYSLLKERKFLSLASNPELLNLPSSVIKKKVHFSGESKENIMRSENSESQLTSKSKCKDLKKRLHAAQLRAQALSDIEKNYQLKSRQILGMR

[5] = target: T3, Serine/threonine-protein kinase Nek2 (Homo sapiens); details: at 1 µM
[6] = target: Serine/threonine-protein kinase Nek6 (Homo sapiens) (UniProt Q9HC98); details: at 0.1 µM
[7] = target: Serine/threonine-protein kinase Nek6 (Homo sapiens) (UniProt Q9HC98); details: at 1 µM
[8] = target: Serine/threonine-protein kinase Nek7 (Homo sapiens) (UniProt Q8TDX7); details: at 0.1 µM
[9] = target: Serine/threonine-protein kinase Nek7 (Homo sapiens) (UniProt Q8TDX7); details: at 1 µM
[10] = target: T4, Serine/threonine-protein kinase Nek9 (Homo sapiens) (UniProt Q8TD19); details: at 0.1 µM
T4 sequence (whole entry): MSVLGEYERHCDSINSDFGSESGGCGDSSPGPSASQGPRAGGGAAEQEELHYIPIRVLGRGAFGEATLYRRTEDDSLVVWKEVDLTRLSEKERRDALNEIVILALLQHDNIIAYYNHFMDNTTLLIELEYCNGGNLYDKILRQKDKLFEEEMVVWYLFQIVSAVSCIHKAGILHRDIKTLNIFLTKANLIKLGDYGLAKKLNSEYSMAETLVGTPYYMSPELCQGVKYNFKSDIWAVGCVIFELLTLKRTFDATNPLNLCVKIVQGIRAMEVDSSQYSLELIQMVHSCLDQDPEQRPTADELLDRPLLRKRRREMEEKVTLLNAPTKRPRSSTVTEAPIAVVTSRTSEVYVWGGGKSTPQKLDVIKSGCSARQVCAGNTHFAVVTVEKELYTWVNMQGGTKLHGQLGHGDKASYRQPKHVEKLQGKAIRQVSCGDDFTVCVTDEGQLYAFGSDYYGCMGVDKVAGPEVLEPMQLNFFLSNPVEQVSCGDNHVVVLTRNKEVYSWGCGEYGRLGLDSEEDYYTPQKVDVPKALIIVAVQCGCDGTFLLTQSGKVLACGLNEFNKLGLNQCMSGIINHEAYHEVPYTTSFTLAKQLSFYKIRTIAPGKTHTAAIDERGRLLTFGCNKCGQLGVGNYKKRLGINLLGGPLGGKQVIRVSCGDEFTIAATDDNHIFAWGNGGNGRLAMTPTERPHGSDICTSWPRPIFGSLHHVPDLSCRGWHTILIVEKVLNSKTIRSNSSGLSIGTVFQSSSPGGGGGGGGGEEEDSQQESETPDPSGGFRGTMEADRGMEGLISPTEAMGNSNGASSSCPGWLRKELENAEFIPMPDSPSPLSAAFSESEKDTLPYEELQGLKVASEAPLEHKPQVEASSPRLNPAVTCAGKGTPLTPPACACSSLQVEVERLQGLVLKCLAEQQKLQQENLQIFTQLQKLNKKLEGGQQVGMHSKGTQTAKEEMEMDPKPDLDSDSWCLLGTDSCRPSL

[11] = target: T4, Serine/threonine-protein kinase Nek9 (Homo sapiens); details: at 1 µM
[12] = target: Serine/threonine-protein kinase PLK1 (Homo sapiens) (UniProt P53350); details: at 0.1 µM
[13] = target: Serine/threonine-protein kinase PLK1 (Homo sapiens) (UniProt P53350); details: at 1 µM
[14] = target: T5, Dual specificity protein kinase TTK (Homo sapiens) (UniProt P33981); details: at 0.1 µM
T5 sequence (whole entry): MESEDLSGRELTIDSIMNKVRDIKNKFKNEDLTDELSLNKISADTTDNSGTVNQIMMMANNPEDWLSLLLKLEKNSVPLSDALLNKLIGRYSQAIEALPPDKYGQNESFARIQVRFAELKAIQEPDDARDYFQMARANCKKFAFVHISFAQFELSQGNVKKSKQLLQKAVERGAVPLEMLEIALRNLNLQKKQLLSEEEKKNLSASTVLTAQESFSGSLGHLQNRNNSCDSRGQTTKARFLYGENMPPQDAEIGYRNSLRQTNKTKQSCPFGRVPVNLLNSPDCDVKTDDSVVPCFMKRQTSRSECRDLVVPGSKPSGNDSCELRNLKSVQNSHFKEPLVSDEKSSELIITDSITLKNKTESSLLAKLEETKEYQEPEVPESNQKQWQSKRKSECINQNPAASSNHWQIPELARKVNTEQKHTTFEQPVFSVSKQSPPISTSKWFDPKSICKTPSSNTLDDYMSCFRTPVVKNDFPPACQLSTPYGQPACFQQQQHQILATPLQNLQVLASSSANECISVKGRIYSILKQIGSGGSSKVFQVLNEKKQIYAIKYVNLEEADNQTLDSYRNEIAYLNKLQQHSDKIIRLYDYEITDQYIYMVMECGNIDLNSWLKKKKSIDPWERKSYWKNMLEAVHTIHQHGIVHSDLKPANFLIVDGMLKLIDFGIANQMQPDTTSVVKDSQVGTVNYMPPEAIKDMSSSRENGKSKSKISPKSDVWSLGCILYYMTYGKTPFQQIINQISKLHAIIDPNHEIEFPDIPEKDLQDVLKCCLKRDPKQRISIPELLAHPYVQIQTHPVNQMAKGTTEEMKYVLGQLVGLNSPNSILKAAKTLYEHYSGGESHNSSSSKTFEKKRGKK

[15] = system: T6, Receptor-type tyrosine-protein kinase FLT3 (Homo sapiens), P36888 [D835Y]; details: at 1 µM
T6 sequence (whole entry): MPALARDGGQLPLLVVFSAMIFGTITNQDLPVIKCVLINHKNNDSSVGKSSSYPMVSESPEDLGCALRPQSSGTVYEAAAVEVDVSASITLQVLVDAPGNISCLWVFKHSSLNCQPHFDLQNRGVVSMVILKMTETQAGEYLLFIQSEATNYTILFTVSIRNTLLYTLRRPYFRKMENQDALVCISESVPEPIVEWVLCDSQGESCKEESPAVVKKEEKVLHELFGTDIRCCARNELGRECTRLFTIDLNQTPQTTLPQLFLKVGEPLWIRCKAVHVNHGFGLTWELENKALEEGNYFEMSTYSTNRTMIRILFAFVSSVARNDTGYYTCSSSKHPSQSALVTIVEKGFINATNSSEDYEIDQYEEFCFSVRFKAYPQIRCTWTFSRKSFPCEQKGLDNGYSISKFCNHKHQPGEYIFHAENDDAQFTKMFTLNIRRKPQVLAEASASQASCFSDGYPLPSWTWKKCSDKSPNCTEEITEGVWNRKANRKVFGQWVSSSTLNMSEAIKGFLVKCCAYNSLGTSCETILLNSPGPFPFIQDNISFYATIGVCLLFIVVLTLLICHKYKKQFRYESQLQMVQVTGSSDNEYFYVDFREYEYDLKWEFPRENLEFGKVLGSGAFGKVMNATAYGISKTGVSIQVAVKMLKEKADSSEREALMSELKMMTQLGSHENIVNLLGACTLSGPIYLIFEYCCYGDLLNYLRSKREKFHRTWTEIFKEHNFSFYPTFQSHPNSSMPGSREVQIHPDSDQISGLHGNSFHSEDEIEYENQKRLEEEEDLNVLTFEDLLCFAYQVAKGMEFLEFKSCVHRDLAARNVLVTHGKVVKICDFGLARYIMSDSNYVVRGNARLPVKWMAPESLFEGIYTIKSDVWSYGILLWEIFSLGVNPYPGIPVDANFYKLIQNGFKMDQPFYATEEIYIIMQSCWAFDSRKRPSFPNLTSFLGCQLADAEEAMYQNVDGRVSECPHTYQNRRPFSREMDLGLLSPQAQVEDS

[16] = target: Vascular endothelial growth factor receptor 3 (Homo sapiens) (UniProt P35916); details: at 0.1 µM
[17] = target: Vascular endothelial growth factor receptor 3 (Homo sapiens) (UniProt P35916); details: at 1 µM
[18] = target: Macrophage colony-stimulating factor 1 receptor (Homo sapiens) (UniProt P07333); details: at 0.1 µM
[19] = target: Macrophage colony-stimulating factor 1 receptor (Homo sapiens) (UniProt P07333); details: at 1 µM
[20] = target: Tyrosine-protein kinase Fyn (Homo sapiens) (UniProt P06241); details: at 0.1 µM
Sequence of Tyrosine-protein kinase Fyn (Homo sapiens) (P06241 2-537 limits assumed): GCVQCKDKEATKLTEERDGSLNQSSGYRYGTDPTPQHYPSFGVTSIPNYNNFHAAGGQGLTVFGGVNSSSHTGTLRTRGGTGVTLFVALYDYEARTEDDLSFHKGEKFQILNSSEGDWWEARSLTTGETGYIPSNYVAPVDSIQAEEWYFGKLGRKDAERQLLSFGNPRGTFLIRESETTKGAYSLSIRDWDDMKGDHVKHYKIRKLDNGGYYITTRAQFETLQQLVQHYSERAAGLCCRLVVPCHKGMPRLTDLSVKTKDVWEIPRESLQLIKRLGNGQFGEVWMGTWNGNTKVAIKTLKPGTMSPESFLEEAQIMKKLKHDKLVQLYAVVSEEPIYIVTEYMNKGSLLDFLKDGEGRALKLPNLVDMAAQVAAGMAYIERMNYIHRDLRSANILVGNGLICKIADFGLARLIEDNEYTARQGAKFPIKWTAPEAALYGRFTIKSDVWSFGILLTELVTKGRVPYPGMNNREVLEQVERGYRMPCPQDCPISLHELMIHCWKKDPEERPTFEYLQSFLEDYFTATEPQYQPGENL

Sequence of Serine/threonine-protein kinase Nek6 (Homo sapiens) (Q9HC98 whole entry): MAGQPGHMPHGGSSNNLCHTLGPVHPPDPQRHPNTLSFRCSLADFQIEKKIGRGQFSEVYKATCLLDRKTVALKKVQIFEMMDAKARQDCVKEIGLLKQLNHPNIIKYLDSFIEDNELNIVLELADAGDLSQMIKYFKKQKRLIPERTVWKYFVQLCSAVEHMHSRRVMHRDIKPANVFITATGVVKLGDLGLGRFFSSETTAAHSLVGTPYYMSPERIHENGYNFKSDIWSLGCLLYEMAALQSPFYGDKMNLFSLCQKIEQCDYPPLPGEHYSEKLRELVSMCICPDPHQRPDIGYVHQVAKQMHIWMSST
Sequence of Macrophage colony-stimulating factor 1 receptor (Homo sapiens) (P07333 whole entry): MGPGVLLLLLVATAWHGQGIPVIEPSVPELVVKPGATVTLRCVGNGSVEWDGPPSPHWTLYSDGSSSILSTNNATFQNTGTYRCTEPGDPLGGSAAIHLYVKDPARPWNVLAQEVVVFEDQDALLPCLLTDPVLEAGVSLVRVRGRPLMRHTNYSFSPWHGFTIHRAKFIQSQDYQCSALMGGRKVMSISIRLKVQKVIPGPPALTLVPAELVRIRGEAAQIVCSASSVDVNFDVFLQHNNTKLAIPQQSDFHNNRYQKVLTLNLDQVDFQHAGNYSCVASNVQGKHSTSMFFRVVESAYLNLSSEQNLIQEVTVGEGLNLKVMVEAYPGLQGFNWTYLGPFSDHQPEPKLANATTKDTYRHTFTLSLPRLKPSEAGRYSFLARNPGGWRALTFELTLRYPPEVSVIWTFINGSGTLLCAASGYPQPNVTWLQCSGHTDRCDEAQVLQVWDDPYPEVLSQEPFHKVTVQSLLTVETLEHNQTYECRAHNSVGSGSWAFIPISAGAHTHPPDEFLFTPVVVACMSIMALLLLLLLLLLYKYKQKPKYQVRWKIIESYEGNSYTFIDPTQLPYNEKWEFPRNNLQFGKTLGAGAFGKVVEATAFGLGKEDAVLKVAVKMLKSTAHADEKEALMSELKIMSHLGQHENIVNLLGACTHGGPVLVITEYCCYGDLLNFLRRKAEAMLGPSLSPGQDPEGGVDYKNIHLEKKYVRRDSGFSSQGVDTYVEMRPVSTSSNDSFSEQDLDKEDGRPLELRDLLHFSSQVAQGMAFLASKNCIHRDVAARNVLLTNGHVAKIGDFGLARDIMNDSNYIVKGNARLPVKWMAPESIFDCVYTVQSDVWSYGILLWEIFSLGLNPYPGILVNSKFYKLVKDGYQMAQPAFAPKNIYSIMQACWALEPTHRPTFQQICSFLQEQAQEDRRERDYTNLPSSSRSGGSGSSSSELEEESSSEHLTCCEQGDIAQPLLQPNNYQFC
Sequence of Vascular endothelial growth factor receptor 3 (Homo sapiens) (P35916 whole entry): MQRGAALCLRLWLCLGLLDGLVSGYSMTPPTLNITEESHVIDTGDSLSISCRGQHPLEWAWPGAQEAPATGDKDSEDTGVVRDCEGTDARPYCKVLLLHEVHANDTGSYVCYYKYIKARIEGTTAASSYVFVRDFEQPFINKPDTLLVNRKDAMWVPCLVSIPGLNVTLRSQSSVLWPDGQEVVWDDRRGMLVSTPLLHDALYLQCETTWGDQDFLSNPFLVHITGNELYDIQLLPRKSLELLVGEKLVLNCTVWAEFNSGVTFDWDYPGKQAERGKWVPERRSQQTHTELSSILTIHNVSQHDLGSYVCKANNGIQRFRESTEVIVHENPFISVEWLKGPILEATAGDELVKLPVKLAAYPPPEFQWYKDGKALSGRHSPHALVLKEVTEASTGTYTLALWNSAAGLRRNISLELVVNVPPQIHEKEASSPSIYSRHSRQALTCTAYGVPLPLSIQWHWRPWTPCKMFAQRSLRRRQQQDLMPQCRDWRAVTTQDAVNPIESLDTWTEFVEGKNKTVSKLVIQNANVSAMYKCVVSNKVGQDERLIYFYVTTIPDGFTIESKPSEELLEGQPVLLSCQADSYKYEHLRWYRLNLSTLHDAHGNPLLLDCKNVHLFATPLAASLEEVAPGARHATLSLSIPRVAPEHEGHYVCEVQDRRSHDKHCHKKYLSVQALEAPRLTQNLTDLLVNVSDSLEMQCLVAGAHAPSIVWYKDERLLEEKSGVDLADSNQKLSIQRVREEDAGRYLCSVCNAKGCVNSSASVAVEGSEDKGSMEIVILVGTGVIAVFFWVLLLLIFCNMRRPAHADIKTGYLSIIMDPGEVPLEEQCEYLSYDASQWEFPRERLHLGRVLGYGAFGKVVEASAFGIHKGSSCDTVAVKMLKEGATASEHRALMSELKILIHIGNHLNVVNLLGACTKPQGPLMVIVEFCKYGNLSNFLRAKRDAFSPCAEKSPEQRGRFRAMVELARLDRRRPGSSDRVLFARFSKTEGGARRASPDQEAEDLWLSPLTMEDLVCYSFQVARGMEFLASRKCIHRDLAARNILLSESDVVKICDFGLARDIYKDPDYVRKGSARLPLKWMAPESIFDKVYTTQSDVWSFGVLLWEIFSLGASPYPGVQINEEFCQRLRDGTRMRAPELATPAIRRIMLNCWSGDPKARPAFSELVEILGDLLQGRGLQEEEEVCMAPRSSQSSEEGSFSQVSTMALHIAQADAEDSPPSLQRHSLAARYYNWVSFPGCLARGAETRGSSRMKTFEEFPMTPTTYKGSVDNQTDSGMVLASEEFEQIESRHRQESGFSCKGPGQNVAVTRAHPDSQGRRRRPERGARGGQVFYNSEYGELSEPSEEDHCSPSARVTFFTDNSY
Sequence of Serine/threonine-protein kinase PLK1 (Homo sapiens) (P53350 whole entry): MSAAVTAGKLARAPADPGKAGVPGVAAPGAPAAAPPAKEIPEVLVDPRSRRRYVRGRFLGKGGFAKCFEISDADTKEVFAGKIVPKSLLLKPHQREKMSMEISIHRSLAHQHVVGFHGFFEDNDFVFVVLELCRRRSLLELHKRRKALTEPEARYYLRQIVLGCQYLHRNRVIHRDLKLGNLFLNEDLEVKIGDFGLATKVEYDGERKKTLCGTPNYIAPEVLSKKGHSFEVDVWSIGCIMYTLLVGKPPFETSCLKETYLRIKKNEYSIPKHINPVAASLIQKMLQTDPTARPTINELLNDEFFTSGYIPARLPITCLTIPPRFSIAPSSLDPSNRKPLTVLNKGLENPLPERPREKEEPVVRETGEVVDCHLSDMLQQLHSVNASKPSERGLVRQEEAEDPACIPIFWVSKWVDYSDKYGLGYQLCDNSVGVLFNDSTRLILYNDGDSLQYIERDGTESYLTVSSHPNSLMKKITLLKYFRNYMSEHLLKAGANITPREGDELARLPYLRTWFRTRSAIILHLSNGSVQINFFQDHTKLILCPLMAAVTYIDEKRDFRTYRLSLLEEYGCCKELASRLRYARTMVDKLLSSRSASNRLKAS
Sequence of Serine/threonine-protein kinase Nek7 (Homo sapiens) (Q8TDX7 whole entry, looked up): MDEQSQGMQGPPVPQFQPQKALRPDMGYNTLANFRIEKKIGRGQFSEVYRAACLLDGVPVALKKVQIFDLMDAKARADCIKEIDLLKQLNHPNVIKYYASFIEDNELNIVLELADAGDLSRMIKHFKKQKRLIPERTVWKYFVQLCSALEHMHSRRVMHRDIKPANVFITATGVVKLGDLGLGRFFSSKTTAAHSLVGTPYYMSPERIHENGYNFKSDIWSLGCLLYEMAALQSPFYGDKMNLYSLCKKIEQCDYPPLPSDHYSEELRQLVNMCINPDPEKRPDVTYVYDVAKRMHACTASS

Row | SMILES | inhibition [1] | inhibition [2] | inhibition [3] | inhibition [4] | inhibition [5] | inhibition [6] | inhibition [7] | inhibition [8] | inhibition [9] | inhibition [10] | inhibition [11] | inhibition [12] | inhibition [13] | inhibition [14] | inhibition [15] | inhibition [16] | inhibition [17] | inhibition [18] | inhibition [19] | inhibition [20]
1 | Nc1nccc(C#Cc2cncnc2Nc2ccc(OCc3cccc(F)c3)c(Cl)c2)n1 | 6.36% | 2.09% | 3.18% | 4.14% | 5.98% | 1.4% | -0.89% | 3.1% | 3.35% | 8.89% | 1.53% | 3.36% | 3.68% | 5.31% | 7.19% | 3.89% | 0.33% | 2.3% | 5.18% | -0.31%
2 | COc1cc2ncnc(Nc3ccc(C)c(O)c3)c2cc1OC | 6.95% | 3.4% | 5.46% | 5.78% | 7.02% | 3.27% | 4.18% | 4.88% | 4.92% | 6.41% | 11.6% | 2.93% | 2.77% | 9.85% | 2.41% | 97.5% | 107% | 4.29% | 6.14% | 12.8%
3 | COc1cc(/C=N/Nc2ncnc3c2cnn3C(C)C)ccc1O | 1.92% | 2.42% | 10.4% | 2.62% | 6.4% | 2.57% | 1.52% | 5.39% | 2.72% | -0.27% | 5.67% | 3.79% | 4.86% | 4.56% | 23.1% | 13.8% | 22.1% | 8.23% | 42.3% | 8.53%
